What all share (assay): DAPPL (digital affinity profiling via proximity ligation, sequencing); 10 mM Tris-HCl pH 7.5, 50 mM NaCl, 1 mM DTT, 4% glycerol, room temperature, 30 min; GST-TFs on glutathione beads, 16-mer random dsDNA library, 0.1% formaldehyde crosslink after washing; high values mean tight binding
One experiment has as its target T1, FLI1 (Homo sapiens, UniProt Q01543 1-452).
T1 sequence: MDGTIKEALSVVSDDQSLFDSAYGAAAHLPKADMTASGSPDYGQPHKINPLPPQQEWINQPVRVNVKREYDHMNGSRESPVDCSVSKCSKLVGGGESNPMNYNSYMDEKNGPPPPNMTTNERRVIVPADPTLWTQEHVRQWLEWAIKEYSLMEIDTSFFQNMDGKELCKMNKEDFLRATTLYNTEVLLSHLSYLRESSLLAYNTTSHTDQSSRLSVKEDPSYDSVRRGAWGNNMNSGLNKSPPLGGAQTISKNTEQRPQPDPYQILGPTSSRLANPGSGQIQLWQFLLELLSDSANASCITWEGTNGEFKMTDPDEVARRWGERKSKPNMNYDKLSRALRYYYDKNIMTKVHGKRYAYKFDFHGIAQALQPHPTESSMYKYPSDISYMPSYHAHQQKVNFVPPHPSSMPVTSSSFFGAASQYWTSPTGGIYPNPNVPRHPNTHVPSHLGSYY
The following applies: protein: recombinant; tags: N-terminal GST; dsDNA, one strand shown. The procedure, abridged:
(§1)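 Pools of DNA-barcoded human transcription factors, expressed in yeast as GST fusions on glutathione beads and combined with a tag-only sample, were incubated with 200 nmole of a 16-mer random double-stranded DNA library. Incubation took 30 min at room temperature in Tris/NaCl/DTT/glycerol buffer and was followed by washing, 0.1% formaldehyde crosslinking, proximity ligation (BsaI/T4 ligase, 1 h, 37 °C), PCR amplification and sequencing on an Illumina NextSeq500. Binding signal is the ratio of a hexamer's read frequency for a factor to its frequency for the tag-only sample.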

For a further experiment, the target named is T2, ELK1 (Homo sapiens, UniProt P19419 1-428).
T2 sequence: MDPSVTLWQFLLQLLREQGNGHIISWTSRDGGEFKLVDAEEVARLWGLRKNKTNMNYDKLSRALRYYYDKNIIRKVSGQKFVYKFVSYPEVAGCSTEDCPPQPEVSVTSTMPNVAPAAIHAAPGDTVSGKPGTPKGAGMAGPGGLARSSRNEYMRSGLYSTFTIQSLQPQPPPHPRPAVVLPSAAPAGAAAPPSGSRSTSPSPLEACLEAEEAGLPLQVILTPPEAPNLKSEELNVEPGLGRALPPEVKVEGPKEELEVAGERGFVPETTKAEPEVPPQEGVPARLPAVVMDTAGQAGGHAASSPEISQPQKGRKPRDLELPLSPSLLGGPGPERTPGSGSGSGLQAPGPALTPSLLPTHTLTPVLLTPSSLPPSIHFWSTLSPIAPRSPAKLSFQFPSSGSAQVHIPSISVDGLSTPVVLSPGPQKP
The following applies: protein: recombinant; tags: N-terminal GST; dsDNA, one strand shown. In short, it runs like this:
as §1

In the next experiment the target is T3, GABPA (Homo sapiens, UniProt Q06546 1-454).
T3 sequence: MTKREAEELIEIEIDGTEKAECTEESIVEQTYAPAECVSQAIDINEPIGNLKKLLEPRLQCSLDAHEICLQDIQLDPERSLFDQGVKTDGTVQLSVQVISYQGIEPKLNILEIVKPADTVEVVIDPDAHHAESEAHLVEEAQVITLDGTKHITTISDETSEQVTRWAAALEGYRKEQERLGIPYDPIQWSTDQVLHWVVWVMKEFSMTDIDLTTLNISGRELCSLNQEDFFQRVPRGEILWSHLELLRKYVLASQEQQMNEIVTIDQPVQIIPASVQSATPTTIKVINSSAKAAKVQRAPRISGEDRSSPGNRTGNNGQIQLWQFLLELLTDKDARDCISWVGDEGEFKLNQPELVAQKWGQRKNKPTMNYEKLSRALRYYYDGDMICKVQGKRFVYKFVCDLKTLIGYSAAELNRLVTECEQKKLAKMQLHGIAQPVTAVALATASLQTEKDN
The following applies: protein: recombinant; tags: N-terminal GST; dsDNA, one strand shown. In short, it runs like this:
as §1

Another experiment deals with T4, ERG (Homo sapiens, UniProt P11308 1-479).
T4 sequence: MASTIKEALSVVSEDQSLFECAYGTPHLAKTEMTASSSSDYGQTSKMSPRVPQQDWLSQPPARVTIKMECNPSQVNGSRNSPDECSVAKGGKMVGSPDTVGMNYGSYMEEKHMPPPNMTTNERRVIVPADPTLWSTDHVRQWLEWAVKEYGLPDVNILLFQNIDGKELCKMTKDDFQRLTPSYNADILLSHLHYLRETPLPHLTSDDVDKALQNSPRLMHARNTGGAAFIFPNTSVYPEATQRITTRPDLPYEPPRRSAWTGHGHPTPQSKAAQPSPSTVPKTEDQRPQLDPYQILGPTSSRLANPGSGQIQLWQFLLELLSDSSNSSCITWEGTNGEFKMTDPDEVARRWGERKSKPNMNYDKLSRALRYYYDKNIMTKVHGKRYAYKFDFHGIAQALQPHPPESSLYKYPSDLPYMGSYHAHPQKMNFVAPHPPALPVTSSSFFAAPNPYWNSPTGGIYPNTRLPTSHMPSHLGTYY
The following applies: protein: recombinant; tags: N-terminal GST; dsDNA, one strand shown. In short, it runs like this:
as §1

The target in another experiment is ELF1 (Homo sapiens, UniProt P32519 1-619). The following applies: protein: recombinant; tags: N-terminal GST; dsDNA, one strand shown. The procedure, abridged: as §1
The target in a further experiment is T5, EHF (Homo sapiens, UniProt Q9NZC4 1-300).
T5 sequence: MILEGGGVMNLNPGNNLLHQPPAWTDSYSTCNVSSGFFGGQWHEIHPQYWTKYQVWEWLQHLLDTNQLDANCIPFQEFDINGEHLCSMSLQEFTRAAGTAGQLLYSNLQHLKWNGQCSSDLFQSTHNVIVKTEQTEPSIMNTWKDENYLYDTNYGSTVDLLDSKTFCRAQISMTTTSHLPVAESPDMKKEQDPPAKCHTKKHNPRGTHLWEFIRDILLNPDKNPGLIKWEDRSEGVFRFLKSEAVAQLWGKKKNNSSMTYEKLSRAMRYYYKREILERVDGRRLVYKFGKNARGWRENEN
The following applies: protein: recombinant; tags: N-terminal GST; dsDNA, one strand shown. The procedure, abridged:
as §1

The next experiment has as its target SPI1 (Homo sapiens, UniProt P17947 1-270). Particulars: protein: recombinant; tags: N-terminal GST; dsDNA, one strand shown. In short, it runs like this: as §1
For another experiment, the target named is SPIB (Homo sapiens, UniProt Q01892 1-262). Particulars: protein: recombinant; tags: N-terminal GST; dsDNA, one strand shown. The procedure, abridged:
as §1

The target of the next experiment is T6, ELK3 (Homo sapiens, UniProt P41970 1-407).
T6 sequence: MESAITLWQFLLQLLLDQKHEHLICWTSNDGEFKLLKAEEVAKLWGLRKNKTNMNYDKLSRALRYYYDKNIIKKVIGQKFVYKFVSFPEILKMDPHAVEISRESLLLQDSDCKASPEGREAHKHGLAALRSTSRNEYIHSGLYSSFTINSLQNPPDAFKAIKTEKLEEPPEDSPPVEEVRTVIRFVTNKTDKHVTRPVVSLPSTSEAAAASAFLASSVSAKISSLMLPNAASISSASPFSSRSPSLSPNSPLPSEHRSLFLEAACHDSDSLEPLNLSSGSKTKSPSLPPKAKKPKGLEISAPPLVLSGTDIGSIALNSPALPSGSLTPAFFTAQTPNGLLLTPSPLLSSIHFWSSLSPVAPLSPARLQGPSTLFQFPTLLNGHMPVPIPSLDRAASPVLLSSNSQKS
Particulars: protein: recombinant; tags: N-terminal GST; dsDNA, one strand shown. In short, it runs like this:
as §1

The target in a further experiment is T7, FEV (Homo sapiens, UniProt Q99581 1-238).
T7 sequence: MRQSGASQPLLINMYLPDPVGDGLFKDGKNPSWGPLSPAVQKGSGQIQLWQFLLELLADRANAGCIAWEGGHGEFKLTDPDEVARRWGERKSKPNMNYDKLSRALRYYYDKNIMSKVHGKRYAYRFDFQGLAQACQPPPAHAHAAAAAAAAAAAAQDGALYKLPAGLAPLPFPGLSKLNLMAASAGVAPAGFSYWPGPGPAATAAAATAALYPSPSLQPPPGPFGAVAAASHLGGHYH
Particulars: protein: recombinant; tags: N-terminal GST; dsDNA, one strand shown. In short, it runs like this:
as §1

The next experiment has as its target ETV5 (Homo sapiens, UniProt P41161 1-510). The following applies: protein: recombinant; tags: N-terminal GST; dsDNA, one strand shown. The procedure, abridged:
as §1

The next experiment concerns the target HSF1 (Homo sapiens, UniProt Q00613 1-529). Particulars: protein: recombinant; tags: N-terminal GST; chain copies: 3; dsDNA, one strand shown. The procedure, abridged:
as §1

Another experiment deals with T8, SPIC (Homo sapiens, UniProt Q8N5J4 1-248).
T8 sequence: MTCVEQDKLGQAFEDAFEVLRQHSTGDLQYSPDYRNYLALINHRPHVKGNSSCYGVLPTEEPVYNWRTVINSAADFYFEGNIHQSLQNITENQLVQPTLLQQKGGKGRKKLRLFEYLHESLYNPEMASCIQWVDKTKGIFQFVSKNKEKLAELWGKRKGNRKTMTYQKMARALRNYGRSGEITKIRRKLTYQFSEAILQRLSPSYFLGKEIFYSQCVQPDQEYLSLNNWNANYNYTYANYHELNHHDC
Particulars: protein: recombinant; tags: N-terminal GST; dsDNA, one strand shown. In short, it runs like this: as §1

A further experiment concerns the target ELF4 (Homo sapiens, UniProt Q99607 1-663). The following applies: protein: recombinant; tags: N-terminal GST; dsDNA, one strand shown. The procedure, abridged:
as §1

The target in the next experiment is T9, ELK4 (Homo sapiens, UniProt P28324-2 1-405).
T9 sequence: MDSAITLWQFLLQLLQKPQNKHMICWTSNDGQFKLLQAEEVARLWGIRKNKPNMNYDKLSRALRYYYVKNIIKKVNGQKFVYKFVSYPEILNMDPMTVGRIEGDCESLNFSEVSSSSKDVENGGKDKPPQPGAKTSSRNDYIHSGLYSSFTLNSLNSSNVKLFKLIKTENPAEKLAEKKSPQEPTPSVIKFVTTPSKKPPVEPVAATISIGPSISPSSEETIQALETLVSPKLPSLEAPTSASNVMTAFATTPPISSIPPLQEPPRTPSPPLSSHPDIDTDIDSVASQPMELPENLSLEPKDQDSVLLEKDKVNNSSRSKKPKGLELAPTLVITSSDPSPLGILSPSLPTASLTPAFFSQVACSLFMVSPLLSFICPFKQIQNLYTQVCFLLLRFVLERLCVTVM
Particulars: protein: recombinant; tags: N-terminal GST; dsDNA, one strand shown. In short, it runs like this: as §1

Another experiment deals with T10, ETV2 (Homo sapiens, UniProt O00321 1-342).
T10 sequence: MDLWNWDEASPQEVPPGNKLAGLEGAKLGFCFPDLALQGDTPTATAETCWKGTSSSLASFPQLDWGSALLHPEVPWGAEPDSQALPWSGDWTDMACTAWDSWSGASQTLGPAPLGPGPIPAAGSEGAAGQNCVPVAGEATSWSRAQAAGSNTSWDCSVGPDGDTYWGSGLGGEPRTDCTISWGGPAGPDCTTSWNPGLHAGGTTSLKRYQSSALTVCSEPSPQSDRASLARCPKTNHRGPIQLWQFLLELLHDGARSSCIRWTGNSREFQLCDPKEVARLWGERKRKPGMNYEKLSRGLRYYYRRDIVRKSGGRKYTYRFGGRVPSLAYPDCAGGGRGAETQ
Particulars: protein: recombinant; tags: N-terminal GST; dsDNA, one strand shown. The procedure, abridged: as §1

A further experiment addresses T11, ELF3 (Homo sapiens, UniProt P78545 1-371).
T11 sequence: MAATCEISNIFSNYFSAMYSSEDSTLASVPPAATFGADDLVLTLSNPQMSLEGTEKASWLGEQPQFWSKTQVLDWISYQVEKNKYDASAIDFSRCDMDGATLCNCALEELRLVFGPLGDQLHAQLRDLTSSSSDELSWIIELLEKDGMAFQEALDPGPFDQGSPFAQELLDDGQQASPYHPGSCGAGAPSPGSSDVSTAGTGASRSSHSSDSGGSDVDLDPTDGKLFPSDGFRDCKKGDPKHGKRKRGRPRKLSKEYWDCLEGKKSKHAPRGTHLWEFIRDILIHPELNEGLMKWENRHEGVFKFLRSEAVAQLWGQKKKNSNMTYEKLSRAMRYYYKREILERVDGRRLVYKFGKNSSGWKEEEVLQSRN
Particulars: protein: recombinant; tags: N-terminal GST; dsDNA, one strand shown. The procedure, abridged:
as §1

A further experiment addresses CRX (Homo sapiens, UniProt O43186 1-299). The following applies: protein: recombinant; tags: N-terminal GST; dsDNA, one strand shown. The procedure, abridged: as §1

HSF1, sequence (Q00613 whole entry): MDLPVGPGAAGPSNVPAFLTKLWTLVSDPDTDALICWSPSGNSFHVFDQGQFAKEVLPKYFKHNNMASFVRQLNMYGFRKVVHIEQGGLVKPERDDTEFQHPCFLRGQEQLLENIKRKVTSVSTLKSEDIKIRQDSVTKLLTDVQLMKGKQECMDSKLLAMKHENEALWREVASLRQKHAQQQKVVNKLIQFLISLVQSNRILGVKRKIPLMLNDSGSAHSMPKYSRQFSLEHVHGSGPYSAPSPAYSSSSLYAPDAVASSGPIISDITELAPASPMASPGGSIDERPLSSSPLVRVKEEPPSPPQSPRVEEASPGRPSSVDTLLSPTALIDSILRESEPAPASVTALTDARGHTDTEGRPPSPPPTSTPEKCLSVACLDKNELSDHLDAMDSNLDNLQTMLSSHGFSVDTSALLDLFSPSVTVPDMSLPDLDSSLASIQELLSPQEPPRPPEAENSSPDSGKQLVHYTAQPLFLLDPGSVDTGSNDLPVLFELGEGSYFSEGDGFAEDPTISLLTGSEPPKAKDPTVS
ELF1, sequence (P32519 whole entry): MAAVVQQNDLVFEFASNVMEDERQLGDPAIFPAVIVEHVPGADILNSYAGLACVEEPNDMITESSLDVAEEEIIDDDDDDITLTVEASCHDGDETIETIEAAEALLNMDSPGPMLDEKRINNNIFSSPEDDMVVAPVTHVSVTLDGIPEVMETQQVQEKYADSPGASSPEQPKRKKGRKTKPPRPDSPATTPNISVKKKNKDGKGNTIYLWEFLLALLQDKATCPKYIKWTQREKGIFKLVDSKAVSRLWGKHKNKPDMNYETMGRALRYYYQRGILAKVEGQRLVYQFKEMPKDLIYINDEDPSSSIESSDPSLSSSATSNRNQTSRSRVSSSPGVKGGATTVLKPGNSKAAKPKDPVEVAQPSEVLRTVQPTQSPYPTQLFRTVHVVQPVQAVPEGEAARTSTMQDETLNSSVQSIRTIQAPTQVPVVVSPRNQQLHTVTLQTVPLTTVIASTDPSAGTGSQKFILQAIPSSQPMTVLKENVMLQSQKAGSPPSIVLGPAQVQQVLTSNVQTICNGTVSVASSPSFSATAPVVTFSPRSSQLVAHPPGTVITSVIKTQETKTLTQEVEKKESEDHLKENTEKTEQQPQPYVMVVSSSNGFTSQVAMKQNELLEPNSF
ELF4, sequence (Q99607 whole entry): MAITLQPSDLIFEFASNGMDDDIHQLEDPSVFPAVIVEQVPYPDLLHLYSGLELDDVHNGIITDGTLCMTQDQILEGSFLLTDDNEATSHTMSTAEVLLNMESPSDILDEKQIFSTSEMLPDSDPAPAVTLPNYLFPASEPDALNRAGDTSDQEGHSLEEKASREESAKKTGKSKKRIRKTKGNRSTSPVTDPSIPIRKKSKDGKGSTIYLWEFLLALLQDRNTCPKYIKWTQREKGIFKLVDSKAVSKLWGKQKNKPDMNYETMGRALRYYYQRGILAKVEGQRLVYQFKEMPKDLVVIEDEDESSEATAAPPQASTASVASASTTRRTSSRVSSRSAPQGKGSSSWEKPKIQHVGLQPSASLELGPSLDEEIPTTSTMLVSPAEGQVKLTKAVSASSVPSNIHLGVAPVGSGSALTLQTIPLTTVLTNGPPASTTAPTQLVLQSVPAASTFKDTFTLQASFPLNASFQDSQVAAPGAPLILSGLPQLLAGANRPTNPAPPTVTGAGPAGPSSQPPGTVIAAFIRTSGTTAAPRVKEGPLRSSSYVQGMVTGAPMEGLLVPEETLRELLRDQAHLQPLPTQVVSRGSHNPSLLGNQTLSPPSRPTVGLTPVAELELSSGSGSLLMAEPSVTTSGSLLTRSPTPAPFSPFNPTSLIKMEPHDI
SPIB, sequence (Q01892 whole entry): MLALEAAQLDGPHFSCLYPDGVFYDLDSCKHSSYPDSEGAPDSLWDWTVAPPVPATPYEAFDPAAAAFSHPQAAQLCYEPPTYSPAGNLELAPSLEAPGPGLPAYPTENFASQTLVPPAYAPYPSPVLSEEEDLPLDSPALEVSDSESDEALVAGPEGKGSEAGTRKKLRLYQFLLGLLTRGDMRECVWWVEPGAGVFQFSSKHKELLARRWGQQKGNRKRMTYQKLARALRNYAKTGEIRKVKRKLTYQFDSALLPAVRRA
ETV5, sequence (P41161 whole entry): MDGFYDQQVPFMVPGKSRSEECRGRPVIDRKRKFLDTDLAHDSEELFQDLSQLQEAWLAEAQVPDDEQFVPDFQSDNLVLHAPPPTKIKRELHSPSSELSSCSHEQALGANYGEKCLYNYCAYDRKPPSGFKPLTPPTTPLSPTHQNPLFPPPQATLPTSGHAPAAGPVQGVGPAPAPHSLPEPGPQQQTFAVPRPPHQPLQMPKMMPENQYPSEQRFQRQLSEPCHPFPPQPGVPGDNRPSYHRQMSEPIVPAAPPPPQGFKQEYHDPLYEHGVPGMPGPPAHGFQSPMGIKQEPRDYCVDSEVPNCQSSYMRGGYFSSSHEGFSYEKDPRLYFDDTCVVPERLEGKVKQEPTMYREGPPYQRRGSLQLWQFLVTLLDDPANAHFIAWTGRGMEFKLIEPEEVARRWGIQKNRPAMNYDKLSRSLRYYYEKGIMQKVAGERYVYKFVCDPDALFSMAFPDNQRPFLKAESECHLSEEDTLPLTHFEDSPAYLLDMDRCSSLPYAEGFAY
CRX, sequence (O43186 whole entry): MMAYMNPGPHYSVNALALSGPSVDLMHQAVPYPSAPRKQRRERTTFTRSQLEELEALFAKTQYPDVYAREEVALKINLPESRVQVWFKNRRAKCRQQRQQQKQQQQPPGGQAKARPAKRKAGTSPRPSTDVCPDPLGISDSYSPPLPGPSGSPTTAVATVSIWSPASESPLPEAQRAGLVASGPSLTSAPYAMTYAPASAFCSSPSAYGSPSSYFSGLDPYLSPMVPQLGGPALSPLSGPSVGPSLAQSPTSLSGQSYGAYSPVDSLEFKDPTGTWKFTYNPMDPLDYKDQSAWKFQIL

AGTTAA: the binding signal is 1.02 fold enrichment (6-mer frequency, TF over GST control) with FLI1; 1.09 fold enrichment (6-mer frequency, TF over GST control) with ELK1; 1.05 fold enrichment (6-mer frequency, TF over GST control) with GABPA; 1.12 fold enrichment (6-mer frequency, TF over GST control) with ERG; 1.01 fold enrichment (6-mer frequency, TF over GST control) with ELF1; 1.08 fold enrichment (6-mer frequency, TF over GST control) with EHF. Further, the binding signal with SPI1 is 1.13 fold enrichment (6-mer frequency, TF over GST control); with SPIB, 1.08 fold enrichment (6-mer frequency, TF over GST control); with ELK3 it was 1.04 fold enrichment (6-mer frequency, TF over GST control); with FEV it was 1.05 fold enrichment (6-mer frequency, TF over GST control); with ETV5, 1.1 fold enrichment (6-mer frequency, TF over GST control); with HSF1, 1.15 fold enrichment (6-mer frequency, TF over GST control). The binding signal is 1.05 fold enrichment (6-mer frequency, TF over GST control) in the experiment with SPIC; 1.15 fold enrichment (6-mer frequency, TF over GST control) with ELF4; 1.15 fold enrichment (6-mer frequency, TF over GST control) in the experiment with ELK4; 1.2 fold enrichment (6-mer frequency, TF over GST control) with ETV2; 1.09 fold enrichment (6-mer frequency, TF over GST control) with ELF3; 1.51 fold enrichment (6-mer frequency, TF over GST control) with CRX.

These data come from article PMC7862700, “An all-to-all approach to the identification of sequence-specific readers for epigenetic DNA modifications on cytosine”.
